An excerpt weighted towards active compounds, which were near 9.4% of everything screened.
AMA1-RON2 inh – disrupts binding of P. falciparum AMA1 to RON2; Potency, µM (doses to about 58.2 µM), without a hit: at the top dose activity change, negative = inhibition, usual class: inhibitors; 360,000 tested, 0.2% active; AlphaScreen AMA1-biotinylated RON2 peptide binding; AID 720542;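 also: 0% = vehicle wells and -100% = peptide control; nearly all actives have a fitted effect of over 45% in size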
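AMA1 (3D7) with his tag at 25 nM final met compounds first, then biotinylated RON2 peptide at 25 nM; detection used donor plus acceptor beads, 10 µg/mL apiece, read by AlphaScreen after 30 min at room temperature.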
Pf growth 48h – inhibits P. falciparum growth in the first generation, 48 h | 310,000 tested, 5.9% active | P. falciparum luciferase growth in erythrocytes, 48 h | Potency, µM (titrated, usually from 28.7 µM), without a hit: at the top dose activity change, negative = inhibition, usual class: inhibitors; also: % is scaled to controls: 0 for no effect and ±100 for the full control effect
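In quantitative HTS format, infected erythrocytes bearing luciferase-reporter parasites were treated for a single generation at 37 C. Luminescence after adding detection reagent served as the growth measure.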
SARS PLpro yeast – SARS-CoV PLP inhibition in yeast. S. cerevisiae expressing SARS-CoV PLpro, growth rescue. Potency, µM (doses to about 32.9 µM), without a hit: top-dose activity, positive = growth rescue, hits mostly activators. 330,000 tested, 0.19% active. AID 485353; calls by dose curve; also: 0% is about no effect; nearly all actives have a fitted effect of over 55% in size
Pf growth 96h – P. falciparum growth inhibition at 96 hour, primary screen for plastid delayed-death inhibitors. 320,000 tested, 6.9% active. Potency, µM (series often up to 28.7 µM), for the others: top-dose activity change, negative = inhibition, actives largely listed as inhibitors. P. falciparum luciferase reporter growth, 96 h; also: % is scaled to controls: 0 for no effect and ±100 for the full control effect
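Readout is luminescence from an integrated firefly luciferase in P. falciparum. Red cells, 2% hematocrit and 0.05% parasitemia final, were cultured with compound through two parasite generations (96 hours) at 37 C, 5% CO2.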
Numbers without * were called inactive; ? = inconclusive; nt = not tested or not shown; [ ] = another dose, or the depositor's remark. Unless noted, calls follow the shape of the dose curve; as a rule, active = well fitted curve in the direction sought with a large enough effect; inconclusive = small, poorly fitted or top-dose-only effect, or another doubt; inactive = no such curve, though single readings can be large; an effect the other way counts as inactive or inconclusive. Potency is read from the fitted curve at half-maximal effect.

SMILES	AMA1-RON2 inh	Pf growth 48h	SARS PLpro yeast	Pf growth 96h
COc1cccc(C(=O)N2c3ccccc3Sc3ccccc32)c1	-21%	10µM*	-17%	102%
CN(C)C(CNC(=O)c1cccc(S(=O)(=O)NCc2ccccc2)c1)c1ccccc1 (stereo not drawn)	61%	?	-3%	-28%
CCn1nc(C(=O)Nc2ccc3nc(C)sc3c2)c2ccccc2c1=O	4%[2.32 µM]	8%	-23%	8%
COc1cc(C(=O)Nc2ccc(S(=O)(=O)Nc3cnc4ccccc4n3)cc2)cc(OC)c1OC	-1%	?	-6%	12µM*
COCCNc1nc(C(C)(C)C)nc2c1nnn2Cc1ccccc1Cl	22%	8.3µM*	-3%	42%
CCOC(=O)c1[nH]c(COC(=O)CCCOc2ccccc2)c(C(=O)OCC)c1C	8%	13µM*	-2%	?
COc1ccc(NC(=S)N(CCCN2CCC(C)CC2)Cc2cccs2)cc1	-13%	0%	-5%	5.9µM*
Cc1cc(CN2CCN(CCC#N)CC2)c(O)c(C2(C)CCCCC2)c1	0%	9.3µM*	0%	11%
CCn1cc(C(=O)N2CCc3ccccc32)c(=O)c2cc(S(=O)(=O)N(C)C3CCCCC3)ccc21	1%	12µM*	-13%	?
CCOC(=O)C1=CN(CC2CCCO2)C=C(C(=O)OCC)C1c1ccccc1C(F)(F)F (stereo not drawn)	43%	8.3µM*	1%	?
COc1ccc(/C=N/NC(=O)c2ccc(CSc3nncn3C)cc2)cc1OC	0%	?	2%	?
COc1ccc(NC(=O)CS(=O)c2ccc(Br)cc2)cc1 (stereo not drawn)	-1%	64%	-1%	-2%
CCCCC(=O)Nc1ccc(Br)cc1C(=O)O	19%	8%	0%	nt
C/C(CCN1CCCCc2nc(C)c(C)cc21)=N\O[C@@H](C)CN1CCCCc2nc(C)c(C)cc21	nt	13µM*	-4%	12µM*
COC(=O)c1ccc(N2C(=O)c3ccc(OC)c(OC)c3C2=O)cc1	9%	27%	3%	6%[5.75 µM]
O=C(c1ccc2ncsc2c1)N1CCCCC1	-1%	15%	5%	-12%
CCC(=O)Nc1sc2c(c1C#N)CC(C)(C)NC2(C)C	-5%	6%	3%	4%
Cc1cc(Br)cn2c(Cc3ccccc3C(F)(F)F)c(-c3ccccc3)nc12	6%	nt	nt	nt
CCC(CC)C(=O)NCc1ccc(Cl)cc1	-3%	10%[5.75 µM]	1%	10%
COCCn1c(SCc2cccnc2)nnc1-c1ccco1	?	23%	0%	9.3µM*
COc1cc(OC)c(OC)cc1/C=N/Nc1nc2ccccc2[nH]1	52%	1µM*	0%	1.9µM*
COc1ccccc1C(=O)NCC(=O)n1nc(C)cc1C	-2%	7%	4%	13µM*
CN(C)S(=O)(=O)c1cccc(NC(=O)c2cc(-c3cccs3)nn2-c2ccccc2)c1	-13%	?	4%	15µM*
Cc1ccc(S(=O)(=O)N2CCN(C(=O)Cc3ccc(S(=O)(=O)N4CCOCC4)s3)CC2)cc1	-9%	?	?	12µM*
CCN(C(=O)CN(C)Cc1c(F)cccc1Cl)c1c(N)n(Cc2ccccc2)c(=O)[nH]c1=O	1%	-10%	-7%	?
SMILES	AMA1-RON2 inh	Pf growth 48h	SARS PLpro yeast	Pf growth 96h
COc1ccc(NC(=O)Cn2nnc(-c3ccccc3NC(=O)C3CC3)n2)cc1	-9%	-12%	0%	nt
CCN(CC#CCC(O)(c1ccccc1)c1ccccc1)C(C)C	-4%	8.3µM*	-17%	?
O=C(Nc1cccnc1)c1ccc(N2CCCC2)c([N+](=O)[O-])c1	-12%	-7%	1%	-18%
CCOC(=O)N1CCc2c(sc(NC(=O)C3COc4ccccc4O3)c2C(N)=O)C1 (stereo not drawn)	5%	?	4%	9.3µM*
O=C1[C@@H]2Cc3c([nH]c4ccccc34)C(c3cccc(Br)c3)N2C(=O)CN1C1CCN(Cc2ccccc2)CC1 (stereo partly drawn)	-26%	1.5µM*	2%	?
COc1ccccc1-c1c(C)oc2cc(OC(=O)c3ccco3)ccc2c1=O	14%	17%	-24%	?
C[n+]1ccccc1N1CCN(c2ccccc2Cl)CC1	21%	4.7µM*	5%	?
COCCCn1c(=S)[nH]c2ncccc2c1=O	0%	13%	1%	?
CN(C)c1cc[n+](CC(O)C[n+]2ccc(N(C)C)cc2)cc1	-1%	9.3µM*	2%	4.7µM*
Cn1c(Cc2ccccc2)nnc1SCC(=O)N1CCCCC1	-14%	-8%	0%	-28%
Cc1[nH]c2ccc(OC(F)(F)F)cc2c1CCNCc1ccc(Cl)cc1	-28%	?	-4%	?
COC(=O)c1ccc(COc2ccc(C=O)cc2OC)o1	3%	23%	0%	-4%
Cc1ccc(S(=O)(=O)N2CCOCC2)cc1NC(=O)CN1CCC(Cc2ccccc2)CC1	?	13µM*	0%	3.7µM*
Cc1cc(CNC(=O)C2CCC(=O)N(CCc3cccc(F)c3)C2)on1 (stereo not drawn)	10%	-2%	-2%	13µM*
COc1ccc(NC(=O)CN2CCN(c3ccccc3C)CC2)cc1	-7%	-10%	-9%	?
CC(C)NCCOCCSc1ccc(Cl)cc1	-10%	-7%	-11%	?
O=C1C=C(c2cccc(Cl)c2O)C[C@@H](c2ccc(Cl)cc2)C1	0%	2.9µM*	2%	1.5µM*
COc1ccc(N(C(=O)c2snc(C(N)=O)c2N)C(C(=O)NC2CCCC2)c2cccs2)c(OC)c1 (stereo not drawn)	-4%	?	-1%	79%
CCc1cccc(CC)c1NC(=O)CCCSc1nc2ccccc2s1	8%	?	2%	?
COc1ccc(C2c3[nH]c4ccccc4c3C[C@H]3C(=O)N(c4ccccc4C(=O)N4CCC(C(=O)O)CC4)C(=O)N23)cc1 (stereo partly drawn)	7%	12µM*	1%	?
Cc1ccc(-c2nc(N/N=C/c3ccccc3[N+](=O)[O-])c3ccccc3n2)cc1	58%	140%	6%	89%
Cc1ccc(C2C(/C=C3/SC(=S)NC3=O)=C(c3cccs3)Oc3ccccc32)cc1 (stereo not drawn)	-5%	nt	-9%	9.3µM*
CCOC(=O)C1CCN(c2cc3c(cc2NC(=O)c2ccccc2F)n(C)c(=O)n3C)CC1	0%	?	?	1%
C=C(C)COc1cc2oc(=O)c(CC(=O)N3C[C@H]4C[C@@H](C3)c3cccc(=O)n3C4)c(C)c2cc1Cl	-2%	-17%	0%	10µM*
